Measured values as given in PMC5540273 (PLoS ONE, 2017).

Assays:
Settings in all cases: concentration: 1 μM, replicates: in singlicate; n = 1
CDK2 = tested on: CDK2
CDK3 = tested on: CDK3
CDK4-cyclinD1 = tested on: CDK4-cyclinD1
CDK4-cyclinD3 = tested on: CDK4-cyclinD3
CDK4 = tested on: CDK4
CDK5 = tested on: CDK5
CDK7 = tested on: CDK7
CDK8 = tested on: CDK8
CDK9 = tested on: CDK9
CDKL1 = tested on: CDKL1
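Also: KINOMEscan kinase panel screen.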

Compound	%Inh (CDK2) [%]	%Inh (CDK3) [%]	%Inh (CDK4-cyclinD1) [%]	%Inh (CDK4-cyclinD3) [%]	%Inh (CDK4) [%]	%Inh (CDK5) [%]	%Inh (CDK7) [%]	%Inh (CDK8) [%]	%Inh (CDK9) [%]	%Inh (CDKL1) [%]
CCCc1ccc(S(=O)(=O)NC2CCN(c3ccnc(Nc4ccc(OC)cc4)n3)C2)cc1 (centres unmarked) [GSK1379737]	0	16	25	0	37	0	0	50	0	6
Fc1ccc(Nc2nccc(-c3c(-c4ccc(Cl)cc4)nn4ncccc34)n2)cc1F [GW829058]	13	18	62	12	19	34	42	0	12	17
Cl.O=S(=O)(c1cccc(F)c1)c1ccc(Nc2ncnc3cc(Br)sc23)cc1Cl [GSK306886]	6	44	0	7	17	0	0	0	6	19
N#Cc1ccc(Oc2ccc(Nc3ncnc4cc[nH]c34)cc2Cl)cc1	6	2	11	6	0	0	27	13	17	27
Cl.c1ccc(Cn2ccc3cc(Nc4ncnc5ccccc45)ccc32)cc1 [GW275568]	1	16	0	16	31	0	13	5	27	18
CC(=O)Nc1n[nH]c2ncc(-c3ccccc3)cc12 [SB-548492]	8	12	0	1	25	11	17	0	0	30
COc1ccc(NC(=O)c2ccc(-c3cc(-c4nnc(C)o4)ccc3C)cc2)cc1 [GW595885]	0	22	14	0	0	0	0	9	0	0
Cl.c1ccc(Cn2ncc3cc(Nc4ncnc5ccccc45)ccc32)cc1 [GW273749]	7	0	0	11	15	0	1	0	0	0
Fc1cccc(COc2ccc(Nc3ncnc4nn5ccccc5c34)cc2Cl)c1 [GW689066]	0	0	13	0	33	0	0	37	0	0
Fc1cccc(COc2ccc(Nc3ncnc4cc[nH]c34)cc2Cl)c1	11	6	6	10	0	21	17	8	11	2
CN1CCC(n2cnc(-c3ccc(F)cc3)c2-c2ccnc(NC3CCNCC3)n2)CC1 [SB-229482]	0	0	33	11	44	4	30	11	0	0
C[C@H]1CC[C@@H](C(=O)Nc2ccccc2)CN1c1cc(-c2ccc3c(N)n[nH]c3c2)nc(N)n1 [GSK2283293]	0	0	0	0	0	0	0	14	0	22
COC(=O)c1cccc(NC(=O)NCCNc2ccnc(Nc3ccc(F)cc3)n2)c1 [GSK1379883]	0	2	0	0	34	0	0	8	0	3
O=C(NCCCN1CCCC1=O)c1cnc(NCc2cc(Cl)ccc2Cl)nc1NC1CCNCC1	0	2	0	0	0	11	33	0	0	3
CS(=O)(=O)CCNCc1nc(-c2ccc3ncnc(Nc4ccc(OCc5cccc(F)c5)c(Cl)c4)c3c2)cs1.Cl [GW583340]	0	0	0	0	34	0	0	3	10	0
COc1ccc(Nc2nccc(N3CCC(NC(=O)c4cccc(NC(C)=O)c4)C3)n2)cc1 (centres unmarked) [GSK1379732]	0	0	20	0	0	0	3	56	0	9
COc1ccc(NC(=O)Nc2ccc(C)c(-c3ccc(C(=O)Nc4ccncc4)cc3)c2)cc1 [GSK1398475]	0	0	0	9	7	0	0	40	0	1
